Measurements published in PubChem BioAssay (NCATS).
Inconclusive results are not listed. Active and inactive are the calls of the source. Calls follow the shape of the dose curve; as a rule, active = well fitted curve in the direction sought with a large enough effect; inconclusive = small, poorly fitted or top-dose-only effect, or another doubt; inactive = no such curve, though single readings can be large; an effect the other way counts as inactive or inconclusive. Where a SMILES comes first, the peptide text is derived from it. Bridges are numbered along the chain shown (N, C = ends). [ ]: non-standard residue; d: D form. hArg = N=C(N)NCCCC[C@H](N)C(=O)O; Mpa = O=C(O)CCS

Experiments:
[1] = qHTS assay for measurement of the activity of small molecule inhibitors on Zika virus induced Caspase-3 activity in human iPSC derived neural progenitor cells (hNPCs) (AID 1224857); also: nearly all actives have a fitted effect of over 65% in size
Summary of the method: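 Values are percent inhibition of virus-induced caspase-3/7 signal, scaled between uninfected cells and ZIKV-infected cells. Infection used 2 FFU/cell for 6 h after 1 h compound exposure.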

[2] = qHTS assay to identify small molecule inhibitors of chordoma cells - UCH-1 (AID 1259355); also: nearly all actives have a fitted effect of over 55% in size
Summary of the method: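 800 cells/well, overnight attach; compounds pinned at 15 concs, then auranofin/camptothecin/doxorubicin/rubitecan/topotecan combo added; 48hr 37 C, 5% CO2; CellTiter-Glo, 30min RT, luminescence.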

[3] = qHTS assay to identify small molecule inhibitors of chordoma cells - UCH-2 (AID 1259356); also: series mostly up to about 46 µM

SMILES | outcome [1] | outcome [2] | outcome [3]
CC[N+](CC)(CC(=O)Nc1c(C)cccc1C)Cc1ccccc1 | inactive | inactive | inactive
C[N+](C)(C)CC(O)CC(=O)[O-] (stereo not given) | inactive | inactive | inactive
Nc1c2c(nc3c1CCC3)CCCC2 | inactive | inactive | inactive
COc1cc(C(=O)NCCCCCC(=O)O)cc(OC)c1OC | inactive | inactive | inactive
CC(C)CCOC(=O)c1ccc(N(C)C)cc1 | inactive | inactive | inactive
O=C(/C=C/c1ccc(O)c(O)c1)O[C@@H]1C[C@@](OC(=O)/C=C/c2ccc(O)c(O)c2)(C(=O)O)C[C@@H](O)[C@@H]1O | inactive | inactive | inactive
O=C(O)CNC(=O)c1ccccc1I | inactive | inactive | inactive
CCN1CC(CCN2CCOCC2)C(c2ccccc2)(c2ccccc2)C1=O (stereo not given) | inactive | inactive | inactive
O=C(O)Cn1c(C(=O)Nc2nc(-c3ccccc3Cl)cs2)cc2ccccc21 | inactive | inactive | inactive
Cc1cccc(C(=O)O)c1O | inactive | inactive | inactive
C[C@@H](N)C(=O)O | inactive | inactive | inactive
Nc1ccncc1N | inactive | inactive | inactive
NC(=O)[C@@H]1CSSCCC(=O)N[C@@H](CCCCN=C(N)N)C(=O)NCC(=O)N[C@@H](CC(=O)O)C(=O)N[C@@H](Cc2c[nH]c3ccccc23)C(=O)N2CCC[C@H]2C(=O)N1 ([Mpa][hArg]GDWPC-NH2; disulfide 1-7) | inactive | inactive | inactive
Cc1cc(=O)[nH]c(=S)[nH]1 | inactive | inactive | inactive
CO[C@@]1(NC(=O)C(C(=O)O)c2ccc(O)cc2)C(=O)N2C(C(=O)O)=C(CSc3nnnn3C)CO[C@@H]21 (stereo not given in full) | inactive | inactive | inactive
Nc1ncnc(Nc2ccccc2)n1 | inactive | inactive | inactive

SMILES | outcome [1] | outcome [2] | outcome [3]
CC(=O)Nc1cccc(O)c1 | inactive | inactive | inactive
C[C@]1(Cn2ccnn2)[C@H](C(=O)O)N2C(=O)C[C@H]2S1(=O)=O | inactive | inactive | inactive
OC[C@@H](O)[C@@H](O)[C@H](O)[C@H](O)CO | inactive | inactive | 
NC(=O)N[C@@H](CCC(=O)O)C(=O)O | inactive | inactive | 
CCN(CC)C(=O)c1cccc(C)c1 | inactive | inactive | inactive
CCCCCCCCCCC(CO)CCCCCCCC (stereo not given) | inactive | inactive | inactive
CC(=O)NS(=O)(=O)c1ccc(N)cc1 | inactive | inactive | inactive
CCCCCCCC(=O)OCC(COC(=O)CCCCCCC)OC(=O)CCCCCCC | inactive | inactive | inactive
CCCOC(=O)c1ccc(N)cc1 | inactive | inactive | inactive
Cc1onc(-c2ccccc2)c1-c1ccc(S(N)(=O)=O)cc1 | inactive | inactive | 
CC(=O)N[C@@H](Cc1ccc(O)cc1)C(=O)O | inactive | inactive | inactive
Cc1ccc(C(C)C)c(O)c1 | inactive | inactive | inactive
NS(=O)(=O)c1cc2c(cc1C(F)(F)F)NCNS2(=O)=O | inactive | inactive | inactive
CC(=O)N1C[C@H](O)C[C@H]1C(=O)O | inactive | inactive | inactive
CC(C)=CCC/C(C)=C/CO | inactive | inactive | inactive
